# Measured values as given in the supplement of paper PMC6555819.
# Legend:
# Test in all cases: PBM binding z-score (relative to random genomic background probes); higher = stronger binding; sequences stand for … in GC…GCGATTGACAGCGTAGAATGAAGG
# [1] = system: FXR:RXRa (NR concentration 270 nM, RXRa partner concentration 90 nM)
# Method in brief: (§1)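 Each nuclear receptor dimer, without ligand, was incubated for 1 h on custom Agilent 4×180K protein-binding microarrays. Binding was detected with antibodies against each partner (one per run), and scanned fluorescence was regression-normalized. The binding z-scores are referenced to random human genomic background probes.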
# [2] = system: LXRa:RXRa (NR concentration 270 nM, RXRa partner concentration 90 nM)
# Method in brief: as §1
# [3] = system: LXRa homodimer (NR concentration 270 nM)
# Method in brief: as §1
# [4] = system: LXRb:RXRa (NR concentration 270 nM, RXRa partner concentration 90 nM)
# Method in brief: as §1
# [5] = system: LXRb homodimer (NR concentration 270 nM)
# Method in brief: as §1
# [6] = system: PPARa:RXRa (NR concentration 270 nM, RXRa partner concentration 90 nM)
# Method in brief: as §1
# [7] = system: PPARg:RXRa (NR concentration 180 nM, RXRa partner concentration 90 nM)
# Method in brief: as §1
# [8] = system: PPARg:RXRa 270nM:90nM, anti-RXR (NR concentration 270 nM, RXRa partner concentration 90 nM)
# Method in brief: as §1
# [9] = system: PPARg:RXRa 30nM:10nM, anti-RXR (NR concentration 30 nM, RXRa partner concentration 10 nM)
# Method in brief: as §1
# [10] = system: PPARg:RXRa 90nM:30nM, anti-RXR (NR concentration 90 nM, RXRa partner concentration 30 nM)
# Method in brief: as §1
# [11] = system: PPARg:RXRa DBDmut IVT, anti-RXR (DBD mutation: RXRa K156A/R161A, NR concentration 270 nM, RXRa partner concentration 90 nM)
# Method in brief: as §1
# [12] = system: PPARg:RXRa IVT, anti-PPARg (NR concentration 270 nM, RXRa partner concentration 90 nM)
# Method in brief: as §1
# [13] = system: PPARg DBDmut:RXRa IVT, anti-PPARg (DBD mutation: PPARg1 K132A/R137A, NR concentration 270 nM, RXRa partner concentration 90 nM)
# Method in brief: as §1
# [14] = system: PPARg DBDmut IVT, anti-PPARg (DBD mutation: PPARg1 K132A/R137A, NR concentration 270 nM)
# Method in brief: as §1
# [15] = system: PPARg homodimer (NR concentration 180 nM)
# Method in brief: as §1
# [16] = system: PXR:RXRa (NR concentration 270 nM, RXRa partner concentration 90 nM)
# Method in brief: as §1
# [17] = system: PXR homodimer (NR concentration 270 nM)
# Method in brief: as §1
# [18] = system: RARa:RXR (NR concentration 270 nM, RXRa partner concentration 90 nM)
# Method in brief: as §1
# [19] = system: RARa homodimer (NR concentration 270 nM)
# Method in brief: as §1
# [20] = system: RARb:RXRa (NR concentration 270 nM, RXRa partner concentration 90 nM)
# Method in brief: as §1
Sequence,PBM binding z-score [1],PBM binding z-score [2],PBM binding z-score [3],PBM binding z-score [4],PBM binding z-score [5],PBM binding z-score [6],PBM binding z-score [7],PBM binding z-score [8],PBM binding z-score [9],PBM binding z-score [10],PBM binding z-score [11],PBM binding z-score [12],PBM binding z-score [13],PBM binding z-score [14],PBM binding z-score [15],PBM binding z-score [16],PBM binding z-score [17],PBM binding z-score [18],PBM binding z-score [19],PBM binding z-score [20]
ACTAGCAGGCCAAGTTCGGGTCACTCAAACAAAG,1.11,1.28,0.378,1.79,-0.339,2.45,0.431,0.794,-0.79,0.197,0.756,1.07,-0.452,-1,1.34,2.55,0.53,3.19,-0.287,2.33
CGTACAAGGTCAGAGAGGTCAGTGAATGCCGAGT,6.42,5.64,3.38,4.41,0.711,5.09,4.76,4.98,1.97,3.42,3.77,4.39,1.15,1.93,3.94,6.31,12.2,5.87,1.83,5.17
TGTCAAAGTTCAAAGCTAACGTAAGTATCCACAC,6.52,6.15,3.83,4.14,1.86,5.22,7.92,7.25,4.27,7.06,0.771,3.82,1.34,1.18,2.01,4.29,3.01,3.5,1.14,5.04
ACTATTAGTTGAGGCGAGGGCAACCGATAGGTTG,0.489,0.289,0.0582,0.0711,0.108,0.378,0.389,0.0046,0.138,-0.0218,0.169,0.559,0.713,0.82,0.794,0.918,0.305,0.644,0.393,1.4
TCTATTAGTTGATTAGGACAACCGAAACAGCGGA,0.957,0.808,0.615,0.807,1.17,0.875,0.378,2.18,4.26,3.32,2.5,0.979,0.853,1.57,1.65,0.749,0.881,0.862,2.34,0.68
TCAAGTAGGTTAGTCGGGGCATTCAGCCAACATA,0.926,0.645,0.0892,1.03,0.134,1.68,1.07,2.48,3.63,3.14,4.81,4.14,0.386,1.15,1.35,0.801,0.708,0.739,0.814,0.917
TCTCGGAGGACCCGAAGGTCAGAGCTTTCCAGAG,0.805,0.637,-0.12,0.902,-1.45,1.69,0.0649,1.18,1.64,1.63,0.809,-0.16,-1.17,-1.31,0.165,1.42,-0.264,1.89,-0.281,2.35
CCTGCCAGGTCATGGTCAGCTAATCTACAGTATG,3.97,3.04,-0.0461,2.28,-0.151,3.94,2.04,2.5,0.448,1.27,2.15,2.35,-0.561,-0.338,1.2,2.16,0.231,2.61,-0.0161,3.78
TCATATAGGTAAATGCTAGGTGAAAGCCCGATCT,0.778,0.754,0.00437,0.675,-0.102,1.4,0.799,2.27,3.75,3.05,3.61,2.73,0.828,0.941,0.598,0.505,-0.0207,1.05,0.798,0.444
TTACCAAGGTGAGCTGCGGTCGTTGATCCAACTC,0.391,0.351,-0.281,-0.0836,-1.32,0.597,-0.444,-0.0826,-0.536,-0.439,0.329,1.64,0.125,-0.586,-0.584,1.38,-0.459,0.61,-0.775,1.07
TAGCCTAGGTCATTCAGGGGCCAGTATTGAAAGC,4.17,3.5,0.907,3.03,0.763,3.43,1.63,2.22,0.291,1.32,1.67,2.66,-0.277,-0.0243,2.68,2.72,-0.361,3.99,-0.562,3.8
GCAGACAGGTGAAACCCAGGTAACTCAGGGTGGC,0.292,-0.00475,-0.738,-0.364,-0.909,0.818,0.657,-0.0881,-0.673,-0.524,0.362,0.476,-0.384,-0.363,-0.871,-0.19,-0.863,0.261,-1.14,0.645
GATACAGGTTCAAGGCCAGAGTACGCGTATTGAT,1.85,1.7,0.305,1.41,-0.271,2.72,1.43,1.64,0.208,1.19,-0.252,0.582,-0.175,-0.432,1.38,1.9,0.971,1.61,0.647,1.79
